From PubChem BioAssay
Only some compounds are listed: those with a hit (about 3.2% of all), similar ones and a draw of the others.
MEKK2wt PB1 HTS – modulators of MEK5 binding to wildtype MEKK2, primary screen, biochemical, multiplex bead flow cytometry, Alexa488-MEK5; Mitogen-activated protein kinase kinase kinase 2 (Homo sapiens), Q9Y2U5; Alexa488-MEK5 binding to MEKK2 WT; actives lie on both sides; binding response (% of control), % at 10 µM; 290,000 compounds, 1.1% hits; in the data active = binding response below about 67% or above about 130%
NRP1-CendR mod – modulators of CendR peptide binding to NRP-1, primary screen, biochemical, fluorescence polarization, uHTS; FAM-RPARPAR peptide binding to NRP-1; inhibition, % at 25 µM; 360,000 compounds, 0.85% hits; Neuropilin-1 (Homo sapiens), O14786;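 active = inhibition or corrected inhibition above about 18%, plus a signal ratio from 0.5 to 1.5, limit read from the data, passing the limit was not always enough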
Target sequence (O14786 whole entry, looked up): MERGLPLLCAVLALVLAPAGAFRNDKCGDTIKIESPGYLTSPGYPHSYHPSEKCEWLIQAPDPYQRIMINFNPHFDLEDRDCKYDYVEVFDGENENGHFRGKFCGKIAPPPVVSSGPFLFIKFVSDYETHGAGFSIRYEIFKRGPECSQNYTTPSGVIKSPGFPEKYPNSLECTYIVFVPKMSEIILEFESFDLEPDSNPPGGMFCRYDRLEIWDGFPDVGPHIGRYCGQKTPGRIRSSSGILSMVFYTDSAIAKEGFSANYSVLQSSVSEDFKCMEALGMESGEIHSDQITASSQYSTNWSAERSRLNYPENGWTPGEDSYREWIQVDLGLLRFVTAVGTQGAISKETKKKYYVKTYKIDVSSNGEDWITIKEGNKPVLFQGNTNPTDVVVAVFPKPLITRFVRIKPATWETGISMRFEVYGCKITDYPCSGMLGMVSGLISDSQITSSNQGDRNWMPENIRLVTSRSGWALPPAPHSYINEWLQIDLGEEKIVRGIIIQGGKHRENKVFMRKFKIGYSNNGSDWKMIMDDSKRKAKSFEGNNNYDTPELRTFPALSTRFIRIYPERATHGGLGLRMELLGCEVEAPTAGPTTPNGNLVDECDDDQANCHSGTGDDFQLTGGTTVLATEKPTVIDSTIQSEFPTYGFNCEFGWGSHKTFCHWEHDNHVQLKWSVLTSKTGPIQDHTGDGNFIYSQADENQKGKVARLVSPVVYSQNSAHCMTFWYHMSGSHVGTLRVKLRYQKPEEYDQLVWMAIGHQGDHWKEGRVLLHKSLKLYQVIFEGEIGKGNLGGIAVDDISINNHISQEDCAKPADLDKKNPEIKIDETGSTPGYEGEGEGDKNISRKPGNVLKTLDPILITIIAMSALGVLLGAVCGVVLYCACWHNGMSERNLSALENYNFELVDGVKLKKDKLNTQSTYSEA
MEKK2 mut-MEK5 – MEK5 binding signal on mutant MEKK2 PB1, primary screen, biochemical, multiplex bead flow cytometry, Alexa488-MEK5; 290,000 compounds, 0.35% hits; percent response, % at 10 µM; Alexa488-MEK5 binding to MEKK2 mutant; AID 1530, 2009; in the data active = percent response above about 24%, passing the limit was not always enough
SKN-1 block – suppressors of acrylamide-induced Pgst-4::GFP reporter in worms, primary screen, SKN-1 inhibitor project, whole organism, uHTS, GFP/RFP fluorescence ratio, strain VP596 | 360,000 compounds, 0.49% hits | C. elegans VP596 Pgst-4::GFP/RFP ratio, 24 h | AID 624304, 2012 | inhibition, % at 21.8 µM;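 active = interference check ratio from 0.5 to 1.5 plus GFP to RFP signal ratio inhibition reaching or exceeding a fixed threshold, cut at about 30% in these data, passing the limit was not always enough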
MEKK3 PB1 HTS – modulators of MEKK3-MEK5 PB1 binding, primary screen, biochemical, wildtype MEKK3, multiplex bead flow cytometry, Alexa488-MEK5; Mitogen-activated protein kinase kinase kinase 3 (Homo sapiens), Q99759; bead-based flow cytometry, Alexa488-MEK5 binding to MEKK3; actives lie on both sides; 0 = blocked by unlabeled MEK5, 100 = vehicle; binding response (% of control), % at 10 µM; 290,000 compounds, 1.4% hits; AID 1529, 2009;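 active = binding response more than 3 SD above or below the average of its plate-row segment, actives on both sides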;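 also: Alexa488 bead fluorescence after subtracting the streptavidin-only scavenger bead signal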
MEKK2wt confirm – modulators of MEK5 binding to wildtype MEKK2, confirmation, biochemical, single concentration, multiplex bead flow cytometry. binding response (% of control), % at 10 µM. shares compounds with MEKK3 PB1 HTS. 5,900 compounds, 2.4% hits. Alexa488-MEK5 binding to MEKK2 WT; actives lie on both sides; in the data active = binding response below about 16% or above about 210%; inactive = in between
MEKK2mut confirm – mutant MEKK2 PB1-MEK5 binding signal retest – biochemical, single concentration, multiplex bead flow cytometry, confirmation. shares compounds with MEKK3 PB1 HTS. Alexa488-MEK5 binding to MEKK2 mutant. percent response, % at 10 µM. 5,900 compounds, 2% hits; in the data active = percent response mostly above about 71%, no sharp cut-off; inactive = mostly below about 38%;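 also: higher means compound restores mutant binding toward wildtype level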
MEKK3-MEK5 inh – MEKK3 wild-type PB1 binding to MEK5, inhibitors, confirmation, biochemical, bead multiplex flow cytometry, single concentration, wildtype. shares compounds with MEKK3 PB1 HTS. binding response (% of control), % at 10 µM. Alexa488-MEK5 binding to MEKK3; hits give low values. 5,900 compounds, 1.8% hits;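 active = binding response below 72% of control, or above a set upper limit, though filed actives all read lower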;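 also: 100% = DMSO only wells and 0% = binding blocked by excess unlabeled MEK5; lower values mean stronger disruption of MEK5 binding to MEKK3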
Numbers without * were called inactive; ! = not confirmed by another sample; [ ] = another dose, or the depositor's remark.

`O=C1NC(=Nc2ccccc2)/C(=C/c2ccco2)S1` gave MEKK2wt PB1 HTS 100, NRP1-CendR mod -1, MEKK2 mut-MEK5 -1, SKN-1 block 4, MEKK3 PB1 HTS 132*, MEKK2wt confirm 99, MEKK2mut confirm -3 and MEKK3-MEK5 inh 102.
`Cc1ccc(C)c2[nH]c(=O)c(CN(CC3CCCO3)C(=S)NCc3ccco3)cc12` (stereo not drawn) gave MEKK2wt PB1 HTS 116, NRP1-CendR mod -13, MEKK2 mut-MEK5 29, SKN-1 block 0, MEKK3 PB1 HTS 129*, MEKK2wt confirm 101, MEKK2mut confirm 5 and MEKK3-MEK5 inh 104.
For CN(Cc1ccccc1)CC(O)COc1ccc(CNCCc2cccnc2)cc1 (stereo not drawn) the results were MEKK2wt PB1 HTS 187*, NRP1-CendR mod 17, MEKK2 mut-MEK5 63*, SKN-1 block -7, MEKK3 PB1 HTS 107, MEKK2wt confirm 121, MEKK2mut confirm 9 and MEKK3-MEK5 inh 104.
CCCCN1CCc2c1nc1ccc(Br)cc1c2N was read as MEKK2wt PB1 HTS 147*, NRP1-CendR mod 5, MEKK2 mut-MEK5 17, SKN-1 block 9, MEKK3 PB1 HTS 106, MEKK2wt confirm 148, MEKK2mut confirm 27 and MEKK3-MEK5 inh 110.
For CC(C)(C)OC(=O)[C@H](Cc1ccccc1)NC(=O)c1[nH]cnc1C(=O)N[C@@H](Cc1ccccc1)C(=O)OCc1ccccc1 the results were MEKK2wt PB1 HTS 102, NRP1-CendR mod 16, MEKK2 mut-MEK5 -8, SKN-1 block 7 and MEKK3 PB1 HTS 103.
For COc1nccnc1NS(=O)(=O)c1ccc(NC(=O)c2ccc(F)cc2)cc1 the results were MEKK2wt PB1 HTS 98, NRP1-CendR mod 7, MEKK2 mut-MEK5 -1, SKN-1 block -16 and MEKK3 PB1 HTS 104.
For CCOc1cccc(C(=O)Nc2ccc(N3CCCC3)cc2)c1 the results were MEKK2wt PB1 HTS 144*, NRP1-CendR mod -3, MEKK2 mut-MEK5 9, SKN-1 block 9, MEKK3 PB1 HTS 107, MEKK2wt confirm 113, MEKK2mut confirm 5 and MEKK3-MEK5 inh 104.
For NC(=O)NC(CC(=O)NNC(=O)c1cccs1)c1ccc(Cl)cc1 (stereo not drawn) the results were NRP1-CendR mod 1 and SKN-1 block 7.
`FC(F)(F)c1cc(-c2ccccc2)nc(NCC2CCCO2)n1` (stereo not drawn) gave MEKK2wt PB1 HTS 95, NRP1-CendR mod -2, MEKK2 mut-MEK5 -3, SKN-1 block 17 and MEKK3 PB1 HTS 95.
`CCN(c1ccccc1)S(=O)(=O)c1ccc(Cl)c(NC(=O)Nc2ccc(Cl)cc2C#N)c1` gave MEKK2wt PB1 HTS 99, NRP1-CendR mod 0, MEKK2 mut-MEK5 1, SKN-1 block 2 and MEKK3 PB1 HTS 101.
NC(=O)C(c1ccccn1)c1ncc(C(F)(F)F)cc1Cl (stereo not drawn) was read as MEKK2wt PB1 HTS 52, NRP1-CendR mod 7, MEKK2 mut-MEK5 -14, SKN-1 block 5, MEKK3 PB1 HTS 40*[inhibitor], MEKK2wt confirm 101, MEKK2mut confirm -1 and MEKK3-MEK5 inh 103.
For O=C(COc1ccc2ccc(=O)oc2c1)N1CC[C@@]2(O)CCCC[C@H]2C1 the results were MEKK2wt PB1 HTS 1.0*[inhibitor], NRP1-CendR mod 2, MEKK2 mut-MEK5 -24, SKN-1 block 9, MEKK3 PB1 HTS 2.0*[inhibitor], MEKK2wt confirm 107, MEKK2mut confirm 5 and MEKK3-MEK5 inh 113.
`OCCCNc1c2ccccc2nc2ccccc12` gave MEKK2wt PB1 HTS 106, NRP1-CendR mod 16, MEKK2 mut-MEK5 5, SKN-1 block -21 and MEKK3 PB1 HTS 103.
COc1ccccc1CCNC(=O)CSc1nc(=O)[nH]c2c1CCC2 was read as NRP1-CendR mod -5 and SKN-1 block -12.
Screening Cn1c(OCc2cccnc2)nc2c1c(=O)n(Cc1ccc(F)cc1)c(=O)n2C returned MEKK2wt PB1 HTS 78, NRP1-CendR mod 6, MEKK2 mut-MEK5 -30, SKN-1 block 17, MEKK3 PB1 HTS 71*[inhibitor], MEKK2wt confirm 99, MEKK2mut confirm -2 and MEKK3-MEK5 inh 104.
Cc1ccc(OCCN(C)C(=O)C2CCC(=O)N(CC3CCCCC3)C2)cc1 (stereo not drawn) was read as MEKK2wt PB1 HTS 104, NRP1-CendR mod 7, MEKK2 mut-MEK5 1, SKN-1 block -9 and MEKK3 PB1 HTS 102.
Screening Brc1ccccc1-n1nnc(-c2nccs2)n1 returned MEKK2wt PB1 HTS 102, NRP1-CendR mod 12, MEKK2 mut-MEK5 2, SKN-1 block 26 and MEKK3 PB1 HTS 102.
Screening CCC(=O)N[C@H]1C=C[C@H](CC(=O)OC)O[C@@H]1CO returned NRP1-CendR mod 10 and SKN-1 block 1.
For c1ccc(N(c2ccccc2)c2nc(N3CCCC3)nc(-n3ccnc3)n2)cc1 the results were NRP1-CendR mod -9 and SKN-1 block 5.
Screening COc1ccc(-c2csc(N(CCCN(C)C)C(=O)c3ccc(OC)c(OC)c3)n2)cc1 returned NRP1-CendR mod 5 and SKN-1 block -2.
O=C(Cc1c(Cl)cccc1Cl)OCC(=O)c1ccc[nH]1 was read as NRP1-CendR mod -1 and SKN-1 block -2.
`CN1CCN(C(=O)CSc2ccc(Cl)cc2)CC1` gave MEKK2wt PB1 HTS 71, NRP1-CendR mod 10, MEKK2 mut-MEK5 -13, SKN-1 block 2, MEKK3 PB1 HTS 75*[inhibitor], MEKK2wt confirm 97, MEKK2mut confirm -5 and MEKK3-MEK5 inh 99.
`Nc1nc(-c2c[nH]c3ccccc23)cs1` gave MEKK2wt PB1 HTS -7.0*[inhibitor], NRP1-CendR mod -32, MEKK2 mut-MEK5 69*, SKN-1 block 25, MEKK3 PB1 HTS 83, MEKK2wt confirm 83, MEKK2mut confirm -3 and MEKK3-MEK5 inh 90.
